{"source": "PubChem BioAssay (NCATS)", "note": "Results filed as inconclusive are left out. The source made the active and inactive calls. The call rests on the fitted dose curve; in most records, active means well fitted activation curve with a large enough effect; inconclusive means small, poorly fitted or top-dose-only effect; inactive means flat fitted curve, though single readings scatter."}
{"assay": "Cellular Toxicity (caspase-3) H-4-II-E (AID 663);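 further: cells exposed to compound for 16 hr before readout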", "settings": "H-4-II-E rat hepatoma, scaled: DMSO 0%, 100 µM tamoxifen 100%; at 92.2 µM (top of the series)", "source_text": "NIH Chemical Genomics Center [NCGC]\nNIH Molecular Libraries Screening Centers Network [MLSCN]\nNational Institutes of Environmental Health Sciences [NIEHS]\nNational Toxicology Program [NTP]\nWe have developed a 1536-well cell-based assay for quantitative high throughput screening (qHTS) against a number of cell lines to determine in vitro caspase 3/7 of small molecules. This particular assay uses the H-4-II-E cell line which is derived from rat hepatoma.\nNCGC Assay Protocol Summary:\nThe Caspase-Glo 3/7 assay (Promega) is a homogeneous method to measure caspase-3 and caspase-7 activities in cultured cells. The quantitation of caspase 3/7 activity is based on the cleavage of a peptide-aminoluciferin substrate. After caspase cleaves the substrate the free aminoluciferin is liberated and serves as the substrate of luciferase, which generates the light. The luminescent signal is proportional to amount of caspase 3/7 activity present.\nUsing the Caspase-Glo 3/7 assay, the amount of caspase 3/7 activity was measured in the H-4-II-E cell line with complete culture medium following compound treatment for 16 hours. The assay was performed in opaque white 1536-well plates. In the screen, tamoxifen and doxorubicin were used as positive controls. Library compounds were measured for their ability to cause the activation of caspase 3/7 in the cell line, as reflected by an increase in luminescence signal, in a concentration-dependent manner. Data were normalized to the controls for basal activity (DMSO only) and 100% stimulation (100 uM tamoxifen). AC50 values were determined from concentration-response data modeled with the standard Hill equation.\nqHTS protocol for caspase 3/7 assay in H-4-II-E cells\n[Step] [Parameter] [Value] [Description]\n1. Reagent; 5 uL; 1500 H-4-II-E cells/well\n2. Time; 5 hr; 37 °C incubation\n4. Controls; 23 nL; Tamoxifen 0.23 uM to 100 uM & Doxorubicin 7.0 pM to 100 uM\n5. Time; 16 hr; 37 °C incubation\n6. Reagent; 5 uL; Caspase-Glo 3/7 reagent\n7. Time; 20 min; Room Temperature\n8. Detection; Luminescence; Viewlux plate reader\nKeywords: caspase 3/7, apoptosis, H-4-II-E cell line, luminescence, NTPHTS, NTPHTS_NCGC, NIEHS, EPA, DSSTox, MLSMR, MLSCN, NIH Roadmap, qHTS, NCGC"}
{"smiles": "O=C(O)Cc1cccc2ccccc12", "caspase-3 activation": "0.142% (inactive)"}
{"smiles": "O=C(O)c1cc(O)c2c(c1)C(=O)c1cccc(O)c1C2=O", "caspase-3 activation": "1.57% (inactive)"}
{"smiles": "O=c1cc(-c2ccc(O)cc2)oc2cc(O)cc(O)c12", "caspase-3 activation": "9.21% (inactive)"}
{"smiles": "CC(=O)c1ccc(S(=O)(=O)NC(=O)NC2CCCCC2)cc1", "caspase-3 activation": "1.08% (inactive)"}
{"smiles": "CC(=O)O[C@]1(C(C)=O)CC[C@H]2[C@@H]3C=C(Cl)C4=CC(=O)[C@@H]5C[C@@H]5[C@]4(C)[C@H]3CC[C@@]21C", "caspase-3 activation": "0.0575% (inactive)"}
{"smiles": "O=c1[nH]cnc2c1ncn2[C@H]1CC[C@@H](CO)O1", "caspase-3 activation": "0.398% (inactive)"}
{"smiles": "O=c1c(-c2ccc(O)cc2)coc2cc(O)ccc12", "caspase-3 activation": "-2.27% (inactive)"}
{"smiles": "CC1=C(/C=C/C(C)=C/C=C/C(C)=C/C(=O)Nc2ccc(O)cc2)C(C)(C)CCC1", "caspase-3 activation": "91.2% (active)"}
{"smiles": "CCn1cc(C(=O)O)c(=O)c2ccc(C)nc21", "caspase-3 activation": "-0.698% (inactive)"}
{"smiles": "CCCCC1C(=O)N(c2ccccc2)N(c2ccccc2)C1=O", "caspase-3 activation": "0.827% (inactive)"}
{"smiles": "CN(C)CCC(c1ccccc1)c1ccccn1", "note": "(stereo not drawn)", "caspase-3 activation": "1.53% (inactive)"}
{"smiles": "O=C1NC(=O)C(c2ccccc2)(c2ccccc2)N1", "caspase-3 activation": "0.679% (inactive)"}
{"smiles": "CCCNC(=O)NS(=O)(=O)c1ccc(Cl)cc1", "caspase-3 activation": "-0.479% (inactive)"}
